Compounds with a hit are over-represented: about 19% of the library has one in this group of screens.
TDP1 cell CPT: growth inhibition of DT40 Tdp1-/-;hTDP1 cells with camptothecin (screen for TDP1 inhibitors); AID 686979; chicken DT40 Tdp1-/-;hTDP1 cells + 20 nM CPT, ATP luminescence, 48 h; hit rate 12% among 420,000; Potency, µM (top dose mostly 46.2 µM), inactives show top-dose activity change, negative = growth inhibition, usual class: inhibitors; also: potency is read from the fitted curve at half-maximal effect; nearly all actives have a fitted effect of over 55% in size
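Cell growth measured by CellTiter-Glo luminescence after a minimum 48 h, 37 C compound exposure with 20 nM CPT in Tdp1-knockout DT40 cells stably expressing hTDP1, seeded 400/well; qHTS titration format.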
HT1080NT lethal: kills 2HG-producing HT-1080-NT fibrosarcoma cells; HT-1080-NT fibrosarcoma viability, CellTiter-Glo ATP luminescence, 48 h; Potency, µM (doses to about 46.1 µM), for inactives: top-dose activity, negative = less viability, usual class: cytotoxic; hit rate 1.6% among 360,000; AID 686970;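 also: NT is the 2HG producing partner of a matched IDH1 knockdown line; potency is read from the fitted curve at half-maximal effect; 0% = DMSO-treated cells and -100% = media-only wells without cells; nearly all actives have a fitted effect of over 55% in size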
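Toxicity toward the 2HG-producing NT line was scored as %Activity, normalised to DMSO and no-cell wells, from CellTiter-Glo luminescence after 48 hours' treatment.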
IL-1B inflam inh: inhibitors of inflammasome signaling (IL-1 beta secretion); THP-1 LPS/ATP IL-1B secretion, AlphaLISA, 16 h; active compounds read low; activity change, % at 57.5 µM; hit rate 4.7% among 360,000; in the data active = activity change below about -50%; inconclusive = mostly about -30% to -49%
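THP-1 cells pretreated 1 hr with compounds (up to 57.5 uM final), then stimulated with LPS (250 ng/mL final) plus ATP (1.25 mM final); secreted IL-1B measured by AlphaLISA after 16 hr, decreased signal indicating inhibition.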
HT1080 IDH1KD tx: kills HT-1080 cells with IDH1 knockdown | HT-1080 IDH1 knockdown viability, ATP luminescence, 48 h | Potency, µM (top dose mostly 46.1 µM), without a hit: top-dose activity, negative = toxicity, most hits filed as cytotoxic | hit rate 2% among 360,000;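 also: potency is read from the fitted curve at half-maximal effect; 0% = DMSO wells and -100% = cell-free medium wells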
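Viability of IDH1-knockdown HT-1080 fibrosarcoma cells was assessed by CellTiter-Glo after 48 h at 37 °C with titrated compound; concentration-effect curves were classified by fit quality and response size.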
TDP1 cell noCPT: qHTS for Inhibitors of human tyrosyl-DNA phosphodiesterase 1 (TDP1): qHTS in cells in absence of CPT. DT40 Tdp1-/- hTDP1 cells, no CPT, ATP luminescence, 48 h. Potency, µM (highest dose often 46.2 µM), for the others: at the highest dose activity change, negative = growth inhibition, actives largely listed as inhibitors. hit rate 15% among 420,000. AID 686978, 2013; also: potency is read from the fitted curve at half-maximal effect; nearly all actives have a fitted effect of over 55% in size
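A cellular qHTS used chicken DT40 cells lacking endogenous Tdp1 but carrying stably transfected human TDP1. Compounds were applied without camptothecin, and cell growth kinetics were judged by ATP-dependent luminescence after ≥48 hr.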
An asterisk follows results filed as active; ? = inconclusive; . = no result given; [ ] = another dose, or the depositor's remark. Unless noted, calls follow the shape of the dose curve; as a rule, active = well fitted curve in the direction sought with a large enough effect; inconclusive = small, poorly fitted or top-dose-only effect, or another doubt; inactive = no such curve, though single readings can be large; an effect the other way counts as inactive or inconclusive. Unless noted, % is scaled to controls: 0 for no effect and ±100 for the full control effect.

SMILES	TDP1 cell CPT	HT1080NT lethal	IL-1B inflam inh	HT1080 IDH1KD tx	TDP1 cell noCPT
CCC(=O)n1nc(-c2cccnc2)nc1NCc1ccccc1	-6.4%	-35.2%	3.7	4.61µM*	-24.0%
Cc1ccc(OCC(=O)Nc2ccc(O)c(-c3nc4ccccc4o3)c2)cc1	11.6µM*	?	-24.6	?	?
CCCOc1ccc(C(=O)CCN2CCN(C(=O)OCC)CC2)cc1	2.31µM*	?	0.0	?	5.17µM*
COc1ccc(NCc2cc3cc4c(cc3n(CC(=O)Nc3ccc(F)cc3F)c2=O)OCO4)cc1	6.51µM*	.	.	.	14.6µM*
Cc1c(C(=O)OCC(=O)NC2CC2)oc2ccc(Br)cc12	2.2%	-1.2%	54.8	5.0%	-18.3%
COCCn1c(SC(C)C(=O)NCC2CCCO2)nc2sc3c(c2c1=O)CCC3 (configuration not stated)	-24.6%	5.3%	-11.9	3.5%	?
CC(=O)c1c(N2CCOCC2)nc(=S)n(-c2ccccc2)c1C	-6.0%	-3.0%	23.8	?	-5.5%
COc1ccccc1N(CC(=O)NCCSCc1ccccc1)S(=O)(=O)c1ccc(C)cc1	9.2µM*	-16.2%	-18.6	?	11.6µM*
Cc1ccc(NC(=O)CSc2nc3ccccc3nc2N2CCOCC2)cc1	?	?	-0.4	-20.7%	16.4µM*
CCOC(=O)c1[nH]c(C)c(C(=O)N2CCN(c3cccc(Cl)c3)CC2)c1C	?	-0.1%	-10.8	?	?
O=C(CSc1nnc(-c2ccccc2Br)o1)N1CCc2ccccc2C1	?	-27.5%	-59.7*	9.1%[9.24 µM]	?
O=C(N/N=C/c1ccc2c(c1)OCO2)c1ccc2c(c1)OCCO2	16.4µM*	?	-8.5	23.1µM*	?
O=c1[nH]c(=O)c2cc([N+](=O)[O-])cc([N+](=O)[O-])c2[nH]1	?	0.7%	-73.5*	-11.3%	?
CCOc1ccccc1/C=N/NC(=O)c1cccc(Cl)c1	-28.7%	5.4%	0.0	14.3%	-32.3%
O=C(COc1ccc(C(=O)c2ccccc2)cc1)NCC1CCCCC1	16.4µM*	-9.4%	-14.5	-15.4%	16.4µM*
Oc1ccc(C[C@H]2CN([C@@H](Cc3ccccc3)CN3CCCC3CN3C(=S)NC[C@@H]3Cc3ccccc3)C(=S)N2CC2CCCCC2)cc1 (some centres not stated)	?	-20.2%	10.8	-14.9%	16.4µM*
CC1CCCN(CCCN2C(=O)C3C(C(=O)Nc4ccc(Cl)cc4)C4C=CC3(O4)C2C(=O)NC2CCCCC2)C1 (configuration not stated)	11.9%	7.8%	?	9.9%	-4.5%
CCc1ccc(-n2nc(CO)c(C(=O)NCCCc3ccccc3)n2)cc1	-7.3%	.	.	.	-14.8%
C[C@H](CO)N1C[C@H](C)[C@@H](CN(C)Cc2ccc(C(=O)O)cc2)Oc2c(NS(=O)(=O)c3cccs3)cccc2C1=O	-12.0%	11.5%	29.6	7.5%	-1.1%
CCOC(=O)[C@]12CCCC=C1N(CCC1=CCCCC1)C(=O)[C@H](CC(=O)NCCCN1CCCC1=O)C2	?	-6.2%	7.1	-4.6%	?
Cc1cccc(OCCC(=O)NNC(=O)c2ccoc2C)c1	-19.8%	14.0%	18.4	-0.9%	-3.3%
COc1ccc2[nH]c(=O)c(C(c3nnnn3C(C)(C)C)N(Cc3ccco3)CC3CCCO3)cc2c1 (configuration not stated)	-24.7%	-26.6%	-19.0	?	-29.8%
OCCC1CN(Cc2cnc(-c3ccc(Cl)cc3)nc2)CCN1C1CCCCC1 (configuration not stated)	?	-1.6%	.	-12.3%	20.6µM*
CCOC(=O)c1oc2ccccc2c1NC(=O)CCl	10.3µM*	-19.7%	?	?	7.31µM*
COc1ccccc1NC(=O)CN(Cc1ccco1)C(=O)c1ccc(N2CCCC2=O)cc1	-7.7%	1.8%	7.7	11.1%	?
SMILES	TDP1 cell CPT	HT1080NT lethal	IL-1B inflam inh	HT1080 IDH1KD tx	TDP1 cell noCPT
CCCN1C(=O)c2[nH]nc(-c3ccccc3O)c2C1c1ccc(OCc2ccccc2)c(OCC)c1 (configuration not stated)	23.1µM*	.	.	.	16.4µM*
CC(=O)NC1(c2ccccc2)CCN(c2cc(C)nc(-c3ccccc3)n2)CC1	-5.0%	-6.8%	0.0	0.7%	?
Cc1[nH]nc2c1C(c1ccsc1C)C(C#N)=C(N)O2 (configuration not stated)	?	4.2%	?	?	-23.7%
COc1cccc(/C=N/NC(=O)C(=O)N2CCCC2)c1O	?	?	116.7	-19.4%	16.4µM*
CCCCn1c(N)c(N(CC(C)C)C(=O)Cc2ccc(S(=O)(=O)N3CCOCC3)s2)c(=O)[nH]c1=O	-4.7%	-5.5%	12.1	13.6%	1.1%
Cc1occc1-c1nnc(SCC(=O)Nc2ccc(F)cc2)n1Cc1ccccc1	?	20.6µM*	-80.0*	?	?
CCOC(=O)CNC(=O)CSc1ncnc2c1cnn2-c1ccc(Cl)cc1	-13.5%	-1.7%	-4.0	-0.9%	-24.3%
Cc1ccccc1-n1nnnc1Sc1nnnn1-c1ccccc1	11.6µM*	?	-115.7*	14.6µM*	8.2µM*
CCOC(=O)[C@@H]1[C@H]2COc3ccc(Br)cc3[C@@H]2N2C(=O)N(c3ccc(Cl)cc3)C(=O)[C@@]12C	20.6µM*	-14.4%	-0.3	-13.0%	16.4µM*
CC(=O)c1c(C)[nH]c(C(=O)OCC(=O)N2CCN(c3ccccc3)CC2)c1C	-19.6%	-1.9%	20.6	4.9%	3.3%
CCc1nc(NCc2ccccn2)c2oc3ccccc3c2n1	14.6µM*	-22.2%	-68.0*	-12.2%	14.6µM*
CCOc1ccc(S(=O)(=O)N2CCC(C(=O)NCc3ccncc3)CC2)cc1	-0.8%	-4.0%	0.0	-1.1%	-11.2%
